Rows were chosen to be rich in hits. Some 3.2% of all compounds tested hit in one or more screens of this group.
SMARCA2 activ: increases SMARCA2 function in MMTV reporter cells; AID 652017; MG213 cells, MMTV-luciferase reporter, dexamethasone, overnight; actives 1% (n = 370,000); activation, % at 9.1 µM; in the data active = activation above about 7.8%;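 note: 0% = vehicle wells and 100% = reference activator wells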
dFosB activator: mouse delta FosB homodimer activation; actives 0.99% (n = 340,000); P13346; AID 493131; purified delta FosB, TAMRA-CDK5 oligo fluorescence polarization; percent of positive-control signal above neutral wells; activation, % at 25 µM;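 active = mean activation above about 17%, with every replicate also reaching it, limit read from the data, passing the limit was not always enough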
esBAF inh: blocks esBAF chromatin remodeling in mouse ES cells. Bmi1-luciferase knock-in reporter, 24 h; 100% = twice the neutral-well signal. reporter increase, % at 12.5 µM. actives 2% (n = 350,000); in the data active = activation above about 40%;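 note: 0% = median of the plate's neutral control wells and 100% = double that signal; a rise in the Bmi1 reporter signal indicates esBAF inhibition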
Dyrk1A ADPGlo: inhibitors of rat Dyrk1A kinase; inhibition, % at 12.5 µM; actives 0.43% (n = 310,000); AID 504441; ADP-Glo luminescence, NFATc1 peptide; Q63470; in the data active = inhibition above about 50%;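 note: plate controls were vehicle with enzyme for no effect and no enzyme for full effect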
CDK5 inh: CDK5/p35 (human) kinase inhibition | Recombinant CDK5/p35, ADP-Glo luminescence, 60 min | Q00535+Q15078 | inhibition, % at 10 µM | actives 0.01% (n = 330,000) | AID 488839;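 active = highest replicate inhibition of at least 50% and at least 75% of replicates reaching 50%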;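 note: plate controls were DMSO neutral control for no effect and GW8510 at 10 µM for full effect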
Rtt109 Vps75: C. albicans Rtt109 histone acetyltransferase inhibition | purified Rtt109/Vps75, ThioGlo CoA-SH fluorescence, 4 h | actives 0.16% (n = 330,000) | Q5AAJ8 | inhibition, % at 34.9 µM;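 active = inhibition of at least 50% in every replicate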
Target sequence (Q5AAJ8 whole entry, looked up): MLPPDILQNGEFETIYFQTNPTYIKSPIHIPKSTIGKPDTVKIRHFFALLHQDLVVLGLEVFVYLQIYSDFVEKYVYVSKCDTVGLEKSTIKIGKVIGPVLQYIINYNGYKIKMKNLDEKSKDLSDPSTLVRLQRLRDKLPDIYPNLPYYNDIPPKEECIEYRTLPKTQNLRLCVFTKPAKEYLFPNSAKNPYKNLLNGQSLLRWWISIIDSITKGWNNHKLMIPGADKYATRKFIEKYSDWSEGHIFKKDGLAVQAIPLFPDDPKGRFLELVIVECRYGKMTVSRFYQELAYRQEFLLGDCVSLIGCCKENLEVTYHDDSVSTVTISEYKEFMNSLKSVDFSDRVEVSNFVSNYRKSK
ADP-Glo artifact: interferes with ADP-Glo luciferase readout without Dyrk1A. shares compounds with Dyrk1A ADPGlo. 1,300 tested, under 10 active. AC50, µM (highest dose often 12 µM), for inactives: at the highest dose activity change, negative = inhibition. AID 588348. ADP-Glo luciferase artifact assay, no Dyrk1A, luminescence;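 active = fitted half-maximal dose AC50 no more than ten times the top valid tested dose, with luminescence dropping as dose rises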
* hit, by the source's call; nt = no result shown; ! = repeats disagree.

SMILES	SMARCA2 activ	dFosB activator	esBAF inh	Dyrk1A ADPGlo	CDK5 inh	Rtt109 Vps75	ADP-Glo artifact
COc1ccc(-c2ccc(=O)n(Cc3cccc([N+](=O)[O-])c3)n2)cc1	-5	-15	nt	64*	-3	3	7%
Oc1cccc2c(-c3nn[nH]n3)ccnc12	3	1	1	70*	-4	-12	12%
C/C(=N/NC(=O)c1ccc(Br)s1)c1cccnc1	5	-22	13	51*	4	11	7%
COc1cc(C(=O)Nc2ccccc2-c2nnn(CC(N)=O)n2)cc(OC)c1OC	-5	-11	-6	4	-1	nt	nt
O=C(N=Nc1c(O)[nH]c2ccc(Br)cc12)c1ccccc1-n1cccc1	-3	-3	10	4	-2	4	nt
COc1ccc(-c2noc(-c3ccccc3C(=O)Nc3cccc(OC)c3)n2)cc1	3	-7	12	-7	-4	3	nt
C[C@@H]1O[C@@H](OC[C@H]2O[C@@H](Oc3cc(O)c4c(=O)cc(-c5ccc(O)c(O)c5)oc4c3)[C@H](O)[C@@H](O)[C@@H]2O)[C@H](O)[C@H](O)[C@H]1O	nt	12	-12	59*	-1	7	13%
COc1cccc(C(=O)N2C[C@H]3[C@@H](c4ccccc42)[C@@H](CO)N3C(=O)NC(C)C)c1	nt	nt	-1	nt	nt	nt	nt
C[C@H](CO)N1C[C@H](C)[C@H](CN(C)Cc2ccc(C(F)(F)F)cc2)OCCCC[C@H](C)Oc2ccc(NS(=O)(=O)c3ccc(F)cc3)cc2C1=O	nt	nt	-6	nt	nt	nt	nt
N#C/C(=C/c1ccc(O)c([N+](=O)[O-])c1)C(=O)Nc1ccccc1	3	-3	nt	81*	1	22	9%
O=C(N/N=C/c1cccc(O)c1)N/N=C/c1cccc(O)c1	1	-14	-5	54*	-1	-1	8%
O=C(Cn1cnc2sc(-c3ccccc3)cc2c1=O)NCc1ccco1	1	-4	-8	13	-3	3	nt
O=C(O)c1cc(N=Cc2c(O)c3ccccc3oc2=O)ccc1O	0	-9	2	82*	1	-14	9%
CC1=C(C(=O)OCc2ccc3c(c2)OCO3)C(c2ccccc2)NC(=O)N1 (configuration not stated)	-6	-4	-40	77*	4	-4	8%
C[C@@H]1CN([C@H](C)CO)C(=O)c2cc(NC(=O)CCC(F)(F)F)ccc2O[C@@H](C)CCCCO[C@@H]1CN(C)Cc1ccc(C(=O)O)cc1	nt	nt	2	nt	nt	nt	nt
CC(=O)c1cccc(NC(=O)Nc2cccs2)c1	0	0	9	53*	2	14	10%
CO[C@H]1CC[C@H]2CCN(C)C(=O)C[C@H](c3ccccc3)CN(C)C(=O)c3cc(C#N)ccc3OC[C@H]1O2	nt	nt	-2	nt	nt	nt	nt
COc1ccc(S(=O)(=O)N(C)C[C@H]2OCCCC[C@H](C)Oc3ccc(NS(=O)(=O)c4cn(C)cn4)cc3C(=O)N([C@H](C)CO)C[C@@H]2C)cc1	nt	nt	-5	nt	nt	nt	nt
CO[C@H]1CN(C)C(=O)c2ccc(NS(=O)(=O)c3ccc(-c4ccccc4)cc3)cc2OC[C@H](C)NC[C@H]1C	nt	nt	-1	nt	nt	nt	nt
Oc1ccc(-c2csc(-c3cccnc3)n2)cc1O	0	5	nt	51*	4	5	7%
Cc1cccc(-n2nc3c(c2NC(=O)CCC2CCCCC2)CS(=O)C3)c1C (configuration not stated)	-3	-8	7	55*	-1	-1	11%
N#Cc1nc(-c2ccccc2Cl)oc1NCC1CCCO1 (configuration not stated)	1	-7	3	60*	0	8	12%
Nc1ccc2c(c1)C(=O)C(=O)c1ccccc1-2	-9	1	nt	89*	2	-9	7%
CCCN(C)C[C@@H]1Oc2ncc(C#Cc3ccccc3OC)cc2C(=O)N([C@H](C)CO)C[C@@H]1C	nt	nt	0	nt	nt	nt	nt
C[C@@H]1CN([C@@H](C)CO)C(=O)c2cccc(NC(=O)C3CCOCC3)c2O[C@@H]1CN(C)Cc1ccc2c(c1)OCO2	nt	nt	1	nt	nt	nt	nt
SMILES	SMARCA2 activ	dFosB activator	esBAF inh	Dyrk1A ADPGlo	CDK5 inh	Rtt109 Vps75	ADP-Glo artifact
C[C@@H]1CN([C@H](C)CO)C(=O)c2cc(NC(=O)Cc3cn(C)c4ccccc34)ccc2O[C@@H]1CN(C)C	nt	nt	-13	nt	nt	nt	nt
CCn1c2ccccc2c2cc(/C=N/O)ccc21	1	2	nt	80*	6	7	8%
COc1ccc(NC(=O)Cn2nnc(C(=O)NCc3cccs3)c2N)cc1OC	1	6	11	1	-1	-7	nt
Cc1nc(COc2ccccc2Cl)sc1-c1ccnc(N)n1	-2	-24	32	79*	0	-5	10%
O=C(Nc1cccnc1)c1scc2c1OCCO2	-2	-2	-9	52*	5	-14	10%
N=C1S/C(=C\c2ccc(O)cc2)C(=O)N1c1ccc(F)cc1	nt	11	1	78*	-1	-18	14%
N#Cc1cccc(NC(=O)COC(=O)c2ccccc2Sc2ccccc2C#N)c1	-4	-12	nt	-4	-1	-10	nt
Fc1ccccc1-c1nc(-c2ccc(-c3nn[nH]n3)cc2)no1	6	-15	34	59*	3	4	2%
COc1ccc2c(c1)CCc1c-2n[nH]c1C(=O)O	1	-4	0	59*	-1	12	14%
COc1ccc2[nH]c(C(=O)N/N=C/c3ccc(OC)c(O)c3)cc2c1	1	-10	nt	63*	-2	-3	9%
COC(=O)[C@H]1[C@H](CO)[C@H]2Cn3c(ccc(-c4ccccc4)c3=O)[C@H]2N1CC1CCCCC1	nt	nt	0	nt	nt	nt	nt
CCN1CCN(Cc2ccc(NC(=O)c3ccc(C)c(NC(=O)N4CCNC4=O)c3)cc2C(F)(F)F)CC1	-5	-34	-1	54*!	2	5	7%
O=C(CO)N/N=C/c1ccc(Cl)cc1	-1	5	-4	1	-1	3	nt
COc1cc(C2C(=O)c3ccccc3C2=O)ccc1O	3	-6	32	69*	3	1	9%
CCN1CCN(Cc2ccc(NC(=O)c3cc(NC(=O)c4nccnc4N)cc(OC)c3)cc2C(F)(F)F)CC1	4	-32	-3	55*	11	-3	9%
N=C1N(c2ccccc2)C(=S)C(=Nc2ccccc2)N1c1ccccc1	2	-4	nt	0	-1	3	nt
CCN(CC)c1ccc(/C=C(\C#N)c2ccccn2)cc1	nt	-2	-16	2	0	4	nt
